Data as given in the supplement of paper PMC10646978.
± gives the standard deviation.

How the values were obtained:
Conditions in all cases: modulator concentration 10 µM
[1] = tested on: RAW-Dual (murine macrophage reporter line); experiment: NF-kB reporter (SEAP) activity fold change vs agonist alone; higher = enhanced NF-kB activity
Method in brief: (§1)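 In 384-well plates holding 50 000 RAW-Dual murine macrophage reporter cells per well, compound at 10 μM final was pre-incubated for 1 hour at 37 °C, after which a PRR agonist was added overnight. Supernatant SEAP read with QUANTI-Blue at 620 nm absorbance reported NF-κB, and Lucia luciferase read with QUANTI-Luc luminescence reported IRF. Fold change values come from dividing each reporter signal by the mean of agonist-only control wells on the same plate, averaged over replicate plates with propagated errors.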

[2] = tested on: RAW-Dual (murine macrophage reporter line); experiment: IRF reporter (Lucia luciferase) activity fold change vs agonist alone; higher = enhanced IRF activity
Method in brief: as §1

[3] = tested on: RAW-Dual (murine macrophage reporter line); experiment: viability score (confluency relative to resting cells, overnight) (fraction); higher = more viable, active = viable (0.7 or more)
Method in brief: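 Two confluency masks, generated with IncuCyte software over all imaged wells, were applied to IncuCyte images of RAW-Dual macrophages. The cells, in 384-well plates, had been exposed overnight to 10 μM final compound. The viability score is confluency as a fraction of resting cells, and a compound met the cutoff only with both masks above 70% of resting cells.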

[4] = agonist: CpG ODN 1826 0.5 ug/mL

| Structure (SMILES) | NF-kB reporter [1, 4] | NF-kB reporter ([1]; agonist: LPS 0.1 ug/mL) | NF-kB reporter ([1]; agonist: MPLA […]) | IRF reporter ([2]; agonist: 3'3'-cGAMP 10 ug/mL) | IRF reporter ([2]; agonist: LPS 0.1 ug/mL) | IRF reporter ([2]; agonist: MPLA […]) | viability score [3] |
| --- | --- | --- | --- | --- | --- | --- | --- |
| O=C(c1ccc(C(F)(F)F)nc1)N1CC(n2cc(C3CC3)nn2)C1 | 0.889 ± 0.073 | 0.931 ± 0.095 | 1.13 ± 0.082 | 1.01 ± 0.071 | 1.06 ± 0.15 | 1.08 ± 0.29 | 0.942 (active) |
| O=C(CC(c1ccccc1)c1ccccc1)Nc1ccc(CC(=O)N2CCC(O)CC2)cc1 | 1.03 ± 0.078 | 1.13 ± 0.097 | 0.907 ± 0.11 | 1.05 ± 0.062 | 1.13 ± 0.082 | 1.25 ± 0.1 | 1.01 (active) |
| O=C(Cn1c(=O)oc2ccccc21)N1Cc2cncnc2C1 | 0.853 ± 0.24 | 1.04 ± 0.052 | 0.988 ± 0.065 | 0.921 ± 0.042 | 0.991 ± 0.15 | 0.991 ± 0.12 | 0.998 (active) |
| CC(=NN1CCN(Cc2cccc3ccccc23)CC1)c1ccc(Br)cc1 | 1.08 ± 0.12 | 1.04 ± 0.071 | 1.08 ± 0.044 | 1 ± 0.13 | 1.05 ± 0.12 | 1.11 ± 0.29 | 1 (active) |
| Cc1ccccc1C(=O)Nc1ccc(C(=O)N2CCCC(O)c3cc(Cl)ccc32)c(C)c1 (centres undefined) | 1.02 ± 0.2 | 1.09 ± 0.15 | 0.92 ± 0.056 | 0.601 ± 0.019 | 1.04 ± 0.29 | 1.07 ± 0.13 | 0.998 (active) |
| O=C1OC(=O)C2C3CCC(O3)C12 (centres undefined) | 1.66 ± 0.13 | 1.45 ± 0.15 | 2.06 ± 0.2 | 1.77 ± 0.076 | 1.65 ± 0.22 | 1.72 ± 0.38 | 0.94 (active) |
| Cc1ccc(-c2ncc(Cl)cc2-c2ccc(S(C)(=O)=O)cc2)cn1 | 1.03 ± 0.17 | 1.15 ± 0.33 | 0.973 ± 0.054 | 1.05 ± 0.038 | 1.29 ± 0.4 | 1.37 ± 0.1 | 1 (active) |
| Cc1cc2ncn(CC3CCN(C(=O)COc4ccc(F)cc4)CC3)c2cc1C.O=C(O)C(=O)O | 0.724 ± 0.07 | 1.06 ± 0.1 | 0.931 ± 0.047 | 0.908 ± 0.064 | 0.916 ± 0.09 | 0.814 ± 0.26 | 1 (active) |
| CCOC(=O)C1=C(C)NC(C)=C(C(=O)OCC)C1c1ccc(Cl)c(Cl)c1 | 0.693 ± 0.23 | 0.996 ± 0.078 | 0.832 ± 0.079 | 1.05 ± 0.045 | 1.19 ± 0.19 | 1.37 ± 0.29 | 0.998 (active) |
| COc1ccc(N2CC(NC(=O)Nc3cccc(Cl)c3C)CC2=O)cc1OC (centres undefined) | 0.89 ± 0.064 | 1 ± 0.085 | 1.01 ± 0.061 | 0.977 ± 0.074 | 1.1 ± 0.21 | 1.15 ± 0.45 | 0.973 (active) |
| CN(C)CCN(Cc1ccccc1)c1ccccn1.Cl | 0.731 ± 0.19 | 0.911 ± 0.052 | 0.927 ± 0.064 | 0.811 ± 0.074 | 0.954 ± 0.22 | 0.854 ± 0.081 | 1.01 (active) |
| c1ccc2[nH]c(-c3cscn3)nc2c1 | 1.14 ± 0.16 | 1.16 ± 0.21 | 0.915 ± 0.055 | 0.81 ± 0.037 | 1.17 ± 0.17 | 1.04 ± 0.13 | 0.995 (active) |
| N#Cc1cc(OC2CCSC2)nc2ccccc12 (centres undefined) | 1.04 ± 0.067 | 1.05 ± 0.095 | 1.18 ± 0.065 | 0.935 ± 0.071 | 0.959 ± 0.045 | 1.15 ± 0.16 | 1 (active) |
| CCCCOc1ccc(S(=O)(=O)NCCCn2ccnc2)cc1 | 0.946 ± 0.078 | 1.18 ± 0.089 | 1.21 ± 0.071 | 1.07 ± 0.038 | 1.84 ± 0.13 | 1.58 ± 0.2 | 0.987 (active) |
| CCN(CC)c1nc(-c2ccccc2Cl)c2cc(Br)ccc2n1 | 0.999 ± 0.081 | 0.975 ± 0.1 | 1.02 ± 0.042 | 0.786 ± 0.058 | 1.05 ± 0.14 | 1.14 ± 0.25 | 1 (active) |
| O=C(Nc1ccc([N+](=O)[O-])cc1Br)C1CC12CCC2 (centres undefined) | 0.957 ± 0.074 | 0.83 ± 0.068 | 1.05 ± 0.13 | 1.03 ± 0.049 | 1.39 ± 0.27 | 1.55 ± 0.38 | 1.02 (active) |
| COc1ccc(Cn2c(SC)nc3c(c2=O)C2(CCCCC2)Cc2ccccc2-3)cc1 | 1.43 ± 0.45 | 0.856 ± 0.076 | 1.15 ± 0.2 | 0.791 ± 0.099 | 0.995 ± 0.076 | 1.33 ± 0.25 | 0.989 (active) |
| CCC1(CC)Cc2ccccc2C(CC(=O)N2CCOCC2)=N1.O=S(=O)(O)O | 0.627 ± 0.058 | 1.13 ± 0.072 | 1.16 ± 0.096 | 0.601 ± 0.044 | 0.964 ± 0.074 | 1.16 ± 0.21 | 0.829 (active) |
| OCC(O)CN1CCN(c2ccccc2)CC1 (centres undefined) | 1.06 ± 0.091 | 1.03 ± 0.12 | 1.02 ± 0.039 | 1.03 ± 0.064 | 0.991 ± 0.11 | 0.982 ± 0.17 | 0.996 (active) |
| COc1ccc(C)c2sc(=NC(=O)c3ccccc3)n(C)c12 | 1.16 ± 0.11 | 1.17 ± 0.06 | 2.25 ± 0.073 | 0.904 ± 0.05 | 0.969 ± 0.15 | 2.01 ± 0.31 | 0.99 (active) |
| OCC(CO)N[C@H]1C[C@](O)(CO)[C@@H](O)[C@H](O)[C@H]1O | 0.913 ± 0.054 | 0.924 ± 0.074 | 0.916 ± 0.046 | 0.908 ± 0.058 | 1.04 ± 0.065 | 0.884 ± 0.07 | 1 (active) |
| CCOC(=O)c1ncn2c1CN(C)C(=O)c1cc(F)ccc1-2 | 1.26 ± 0.22 | 1.03 ± 0.28 | 0.975 ± 0.058 | 0.912 ± 0.029 | 1.2 ± 0.27 | 1.16 ± 0.088 | 0.995 (active) |
| CCC(C)NC(=O)C(=O)Nc1cccc(C(F)(F)F)c1 (centres undefined) | 0.89 ± 0.093 | 1.05 ± 0.073 | 0.87 ± 0.052 | 1.04 ± 0.058 | 1.16 ± 0.18 | 0.959 ± 0.14 | 1.02 (active) |
| COc1cc(C(=O)Nc2ccc(-c3ccc(N4CCC(C)CC4)nn3)cc2)cc(OC)c1OC | 0.862 ± 0.1 | 0.879 ± 0.073 | 0.754 ± 0.12 | 1.02 ± 0.087 | 1.26 ± 0.11 | 1.59 ± 0.12 | 0.913 (active) |
| CC(C)C(C(=O)Nc1ccccc1C(N)=O)N1C(=O)c2ccccc2C1=O (centres undefined) | 0.93 ± 0.085 | 1.1 ± 0.071 | 0.932 ± 0.058 | 1.02 ± 0.043 | 1.34 ± 0.16 | 1.16 ± 0.075 | 1.01 (active) |
| CS(=O)(=O)Nc1cccc(F)c1 | 1.12 ± 0.088 | 1.08 ± 0.074 | 1.03 ± 0.061 | 1 ± 0.17 | 1.07 ± 0.14 | 1.07 ± 0.22 | 1 (active) |
| COc1ccc(CNCc2ccc3ccccc3c2)c(OC)c1 | 0.163 ± 0.026 | 1.08 ± 0.09 | 1.79 ± 0.56 | 0.644 ± 0.046 | 1.74 ± 0.38 | 2.05 ± 0.59 | 0.688 (inactive) |
